Source: PubChem (National Center for Advancing Translational Sciences (NCATS))
Pf growth 96h – Primary qHTS for delayed death inhibitors of the malarial parasite plastid, 96 hour incubation | P. falciparum luciferase reporter growth, 96 h | Potency, µM (titrated, usually from 28.7 µM), actives largely listed as inhibitors | actives 6.9% (n = 320,000)
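Erythrocytes infected with luciferase-expressing P. falciparum were dispensed at 2% hematocrit and 0.05% parasitemia (final), then incubated with compounds 96 hours at 37 C in 5% CO2. Luminescence after detection reagent addition reported growth.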
Pf growth 48h – Primary qHTS for delayed death inhibitors of the malarial parasite plastid, 48 hour incubation; P. falciparum luciferase growth in erythrocytes, 48 h; Potency, µM (titrated, usually from 28.7 µM), usual class: inhibitors; actives 5.9% (n = 310,000); AID 504832, 2011
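Luciferase-expressing parasites in RBCs, 2% Hct / 0.1% parasitemia final; RPMI 1640 + 0.5% Albumax; 37 C, 5% CO2, one generation; luminescence read-out, lower signal = inhibition.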
Shiga inhibitor – A qHTS for Small Molecule Inhibitors of Shiga Toxin; Vero cells, Shiga toxin protein synthesis inhibition reporter; inhibition, % at 38.7 µM; actives 9.2% (n = 290,000); AID 2315, 2010; in the data active means inhibition mostly above about 28%, no sharp cut-off; inactive means mostly below about 43%
Cycloheximide cs – Cycloheximide Counterscreen for Small Molecule Inhibitors of Shiga Toxin | AID 2314, 2010 | max response, % | actives 12% (n = 300,000) | cell reporter, cycloheximide protein synthesis inhibition counterscreen; in the data active means max response mostly above about 13%, no sharp cut-off; inactive means mostly below about 14%; further: read at 38.3 µM for the half of the compounds with a filed dose
LmPK inh – qHTS Assay for Inhibitors of Leishmania Mexicana Pyruvate Kinase (LmPK); actives 0.37% (n = 290,000); purified LmPK, Kinase-Glo ATP luminescence, 1 h; Potency, µM (highest dose often 57.5 µM), hits mostly inhibitors
Target sequence (Q27686 whole entry, looked up): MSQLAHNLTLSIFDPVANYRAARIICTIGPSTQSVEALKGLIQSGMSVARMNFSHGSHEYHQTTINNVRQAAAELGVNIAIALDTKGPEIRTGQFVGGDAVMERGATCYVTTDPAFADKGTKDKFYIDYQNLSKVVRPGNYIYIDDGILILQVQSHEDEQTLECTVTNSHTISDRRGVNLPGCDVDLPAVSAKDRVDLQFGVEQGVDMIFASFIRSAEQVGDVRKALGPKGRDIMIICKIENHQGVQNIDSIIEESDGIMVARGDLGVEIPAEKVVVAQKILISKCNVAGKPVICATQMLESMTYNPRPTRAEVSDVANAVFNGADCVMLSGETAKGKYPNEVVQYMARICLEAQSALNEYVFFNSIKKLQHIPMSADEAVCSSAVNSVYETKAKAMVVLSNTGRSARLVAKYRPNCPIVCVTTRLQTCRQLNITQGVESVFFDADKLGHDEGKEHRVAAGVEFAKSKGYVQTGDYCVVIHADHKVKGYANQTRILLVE
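Kinase-Glo luminescence read after 1 h RT reaction of 0.1 nM LmPK with 0.5 mM PEP and 0.1 mM ADP. Activity scaled between uninhibited and enzyme-free controls.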
Each line names hits and unclear results; the compound was inactive in the other large screens. Sampled rows, rich in hits. Any-hit rate of the full collection: about 22%. Unless noted, the call rests on the fitted dose curve; in most records, active means well fitted inhibition curve with a large enough effect; inconclusive means small, poorly fitted or top-dose-only effect, or another doubt; inactive means no such curve, though single readings can be large or run the other way.

Cc1ccsc1/C=N/NC(=O)C(O)c1ccccc1 (configuration not stated)	Cycloheximide cs 9.6
O=C(COC(=O)[C@H](Cc1ccccc1)NC(=O)c1ccco1)NCc1ccccc1	Pf growth 96h inconclusive (no result: Pf growth 48h)
CCC(=O)N(C)/C=C1\Sc2ccccc2C1=O	Shiga inhibitor 148.1, Cycloheximide cs 29.6
CCSc1ccc(-c2nn(-c3ccccc3)cc2/C=C(/C#N)C(=O)NC)cc1	none
Cc1c(C(=O)N(C)Cc2cccc(F)c2)oc2c(Cl)cccc12	Pf growth 96h inconclusive
CC(NC(=O)c1ccc(N(C)C)cc1)C1CC2CCC1C2 (configuration not stated)	Cycloheximide cs 13.8 (no result: Pf growth 96h)
O=C(NCCN1CCOCC1)c1ccc2c(c1)N(Cc1cccc(F)c1)C(=O)c1ccccc1S2	Pf growth 48h inconclusive
O=C(C1=NNCC1c1ccccc1)C1OC1c1ccccc1 (configuration not stated)	Pf growth 96h inconclusive, Pf growth 48h inconclusive, Shiga inhibitor 34, Cycloheximide cs 12
Cc1cccc(NC(=O)C2SC(=Nc3c(C)cccc3C)C(C(=O)N3CCOCC3)=C2N)c1 (configuration not stated)	none
COc1ccc(/C=N/N2CCN(C)CC2)cc1O	none
COCCCNC(=O)CCn1c(=O)c2ccccc2n(CC(=O)Nc2c(C)cccc2C)c1=O	Pf growth 96h 9.28µM
O=C(NCC1CC1)C1(C(F)(F)F)C/C(=C\Cc2ccccc2)CCCO1 (configuration not stated)	none (no result: Pf growth 96h, Pf growth 48h, LmPK inh)
CC(=O)NC(c1ccc(Cl)cc1Cl)c1ccc2cccnc2c1O (configuration not stated)	Pf growth 48h 4.1µM
CCCCNC(=O)c1c(CSc2ccc(Cl)cc2)noc1C(=O)NCCC	Pf growth 96h inconclusive (no result: Shiga inhibitor, Cycloheximide cs, LmPK inh)
COc1ccc(OC)c(-c2cc(C(=O)N3CCCc4ccccc43)no2)c1	Pf growth 96h inconclusive, Pf growth 48h inconclusive
CCCCC(C(=O)NC(C)(C)C)N(Cc1ccccc1Cl)C(=O)c1snc(C(N)=O)c1N (configuration not stated)	Pf growth 48h 10µM
Cc1ccccc1Cn1cc(NC(=O)c2cc(C3CC3)on2)cn1	Pf growth 48h inconclusive, Shiga inhibitor 72.8, Cycloheximide cs 44.2
Cc1cc(NC(=O)CN2CCc3ccccc3C2)nc2c1c(=O)oc1ccccc12	Pf growth 96h inconclusive, Pf growth 48h 10.4µM
CCCN1CCc2c(sc(NC(=O)c3ccc(S(=O)(=O)N(C)c4ccccc4)cc3)c2C(N)=O)C1	Pf growth 96h 9.28µM, Pf growth 48h 9.28µM
CC(=O)c1ccc(NC(=S)N2CCN(c3ccccn3)CC2)cc1	none
CCCCn1c(-c2csc(CC)c2)n[nH]c1=S	LmPK inh inconclusive
CN(C)C(=O)CSc1nc(-c2ccccc2)nc2c1CCCC2	Pf growth 96h 9.3µM, Pf growth 48h inconclusive
CCOC(=O)C1=C(N)Oc2ccc3ccccc3c2C1c1cccc(O)c1 (configuration not stated)	Pf growth 48h inconclusive
Cc1ccc(C)c(-c2nc3cc(N)ccc3o2)c1	Shiga inhibitor 27.6 (no result: Pf growth 96h)
COCCNC(=O)Cc1c(C)c2cc3c(cc2oc1=O)OC(C)(C)CC3	Cycloheximide cs 14.1
O=C(NCCC(=O)N1CCC2(CC1)NCCc1[nH]cnc12)c1cccc(Br)c1	none
COc1cc(OC)cc(C(=O)NNS(=O)(=O)c2ccc(F)cc2)c1	Pf growth 96h inconclusive
Cc1ccc(-n2ncc3c2CCCC3NC(=O)c2ccoc2)cc1C (configuration not stated)	Pf growth 96h inconclusive, Pf growth 48h inconclusive
Cn1c2ccccc2c2cc(C(=O)N3CCN(CCO)CC3)sc21	Cycloheximide cs 13.8
N#Cc1ccc(Cn2ccnc2C(=O)Nc2ccccc2)cc1	none
CC(c1cc2ccccc2s1)N(O)C(N)=O (configuration not stated)	Pf growth 96h 0.38µM
Cc1ccc(-c2nsc3c(N4CCC(C(N)=O)CC4)ncnc23)cc1	Pf growth 96h inconclusive, Shiga inhibitor 52, Cycloheximide cs 33
COc1ccc(C(C(=O)NC2CCCC2)N(C(=O)c2snc(C(N)=O)c2N)c2ccccc2OC)cc1OC (configuration not stated)	Pf growth 48h 9.3µM
O=C(Nc1cccc(F)c1)C1CCCN(S(=O)(=O)c2cnc[nH]2)C1 (configuration not stated)	Pf growth 96h 9.3µM
Cc1c(C#N)c(N=CN(C)C)c(C(=O)c2ccc(Br)cc2)n1-c1ccc(Cl)cc1	none (no result: Pf growth 48h)
COc1ccc(/C=N/Nc2ccc(C(=O)O)cc2)cc1Br	Pf growth 96h inconclusive
CCn1c(SCC(=O)N2CCCC2)nc2c(c1=O)SC(C)C2 (configuration not stated)	none
O=C(O)Cn1ccc2ccccc21	none
CCc1cc2c(=O)c(-c3cnn(-c4ccccc4)c3)c(C(F)(F)F)oc2c(CN(C)C)c1O	Pf growth 48h 6.6µM (no result: Pf growth 96h)
CC(C)N(C(=O)N1CCN(c2ccnc3cc(Cl)ccc23)CC1)C(C)C	Pf growth 96h 8.3µM, Pf growth 48h 8.3µM
CCN(c1ccc(NC(=O)COC(=O)C(C)N=C2NS(=O)(=O)c3ccccc32)cc1)C(C)C (configuration not stated)	none (no result: Shiga inhibitor, Cycloheximide cs, LmPK inh)
O=C(CSc1ccc(F)cc1)Nc1ccc2c(c1)C(=O)NC2=O	none
COC(=O)c1cc2sc(Cl)cc2n1Cc1nc(-c2ccccc2)oc1C	Pf growth 96h 8.3µM (no result: Pf growth 48h)
CCC(=O)NC(c1cccc([N+](=O)[O-])c1)c1c(OC(C)=O)ccc2ccccc12 (configuration not stated)	Pf growth 48h 13µM
O=C(NCc1ccco1)c1ccc(COc2ccccc2[N+](=O)[O-])o1	Pf growth 96h inconclusive
CCn1cc(C(=O)NCCCOC(C)C)c(=O)c2cc(S(=O)(=O)N3CCOCC3)ccc21	Pf growth 96h inconclusive
Cc1cc(C)nc(Nc2n[nH]c(-c3ccccc3Br)n2)n1	Shiga inhibitor 110, Cycloheximide cs 48 (no result: Pf growth 96h)
Cc1ccccc1-n1c(=O)n(Cc2ccco2)c(=O)c2[nH]cnc21	none
Brc1ccc(/C=C/C=N/Nc2nc3ccccc3s2)cc1	Shiga inhibitor 49.1
O=[N+]([O-])c1cnc(Nc2ccccc2)nc1Nc1ccccc1	none
CSc1ccccc1C(=O)NCCSC(C)(C)C	none
COc1cccc(CNC(=O)Cn2ncn3cccc3c2=O)c1OC	Shiga inhibitor 26, Cycloheximide cs 11
CC(CC(=O)NC1CCCCC1)S(=O)(=O)c1ccc2c(c1)NC(=O)CO2 (configuration not stated)	Pf growth 96h 13µM
CCO[C@H]1OC(C(N)=O)=C[C@@H](c2csc3ccccc23)[C@@H]1CCCO	none
O=[N+]([O-])c1cc(/C=N/N2CCN(c3ccccc3)CC2)ccc1Cl	Pf growth 96h inconclusive
O=C(NNS(=O)(=O)c1ccccc1)c1cc2cc3ccccc3nc2s1	Pf growth 48h inconclusive, Shiga inhibitor 53.6
OC1CCN(c2cc(-c3ccccc3)nc3cc(-c4ccc(F)cc4)nn23)CC1	Pf growth 48h inconclusive
O=C(c1ccco1)N1CCN(c2nc3ccccc3n3nnnc23)CC1	Pf growth 96h inconclusive, Shiga inhibitor 36, Cycloheximide cs 24
Nc1c(Cl)cc2c(c1Oc1ccccc1)C(=O)c1ccccc1C2=O	Pf growth 96h inconclusive, Cycloheximide cs 29 (no result: Pf growth 48h)
Cc1c(C(=O)NC(C)c2ccccc2)c(-c2ccccc2)nn1-c1ccccc1 (configuration not stated)	Pf growth 96h inconclusive, Pf growth 48h 10.4µM
CCN(CC)C(=O)C(C(=O)c1cccc([N+](=O)[O-])c1)n1cc(Cl)ccc1=O (configuration not stated)	none
Cc1ccc(N=Cc2c(O)c3ccccc3n(C)c2=O)cc1	Cycloheximide cs 13.7
